Measured values reported in PubChem BioAssay (NCATS).
Records with an inconclusive call do not appear. A call without a number means that no potency is given here. A number with no mark means an inactive call. Active and inactive are the calls of the source. The call rests on the fitted dose curve; in most records, active means well fitted curve in the direction sought with a large enough effect; inconclusive means small, poorly fitted or top-dose-only effect, or another doubt; inactive means no such curve, though single readings can be large; an effect the other way counts as inactive or inconclusive.

Legend:
[1] = target: Aldehyde dehydrogenase, mitochondrial (Homo sapiens) (UniProt P05091); experiment: qHTS for Inhibitors of the Aldehyde Dehydrogenase Family (ALDH2) Primary screen (AID 2061308); further: nearly all actives have a fitted effect of over 55% in size
[2] = target: Retinaldehyde dehydrogenase 3 (Homo sapiens) (UniProt P47895); experiment: qHTS for Inhibitors of the Aldehyde Dehydrogenase Family (ALDH1A3) Primary screen (AID 2061315)

| Structure (SMILES) | Potency [1] | Potency [2] | activity change, negative = inhibition [1] | activity change, negative = inhibition [2] |
| --- | --- | --- | --- | --- |
| Cc1nn2c(=O)cc(N3CCNCC3)nc2s1 | inactive | inactive | – | – |
| C/C=C(\C)C(=O)O[C@H]1CC2C(=C1C)[C@H]1OC(=O)[C@](C)(O)[C@]1(O)[C@H](OC(=O)CCC)C[C@@]2(C)OC(C)=O (stereo partly specified) | inactive | inactive | – | – |
| C[n+]1cc(P(=S)(c2ccccc2)c2ccccc2)n2ccccc21 | inactive | inactive | – | – |
| CC[C@H](C)[C@H](NC(=O)[C@H]1CCCCN1C)C(=O)N(COC(=O)CC(C)C)[C@H](C[C@@H](OC(C)=O)c1nc(C(=O)N[C@@H](Cc2ccc(O)cc2)C[C@H](C)C(=O)O)cs1)C(C)C | – | – | -2.41% [at 1.12 µM] | 6.02% [at 1.12 µM] |
| CCC1CN2CCC3(C(=O)Nc4cccc(O)c43)C2CC1/C(=C/OC)C(=O)OC (stereo unspecified) | inactive | inactive | – | – |
| CC[C@H]1CN2CC[C@H]1C[C@@H]2[C@@H](O)c1ccnc2ccc(OC)cc12 | inactive | inactive | – | – |
| C/C=C(\C)C(=O)O[C@H]1[C@H](OC(C)=O)[C@]2(CO)[C@H](O)[C@H](O)[C@]3(C)C(=CCC4[C@@]5(C)CC[C@H](O[C@@H]6O[C@H](C(=O)O)[C@@H](O)[C@H](O[C@@H]7OC[C@H](O)[C@H](O[C@@H]8OC[C@H](O)[C@H](O)[C@H]8O)[C@H]7O)[C@H]6O[C@@H]6O[C@H](CO)[C@@H](O)[C@H](O)[C@H]6O)C(C)(C)C5CC[C@]43C)[C@@H]2CC1(C)C (stereo partly specified) | – | – | 1.02% [at 11.2 µM] | 2.55% [at 11.2 µM] |
| CO/C1=C\C(C)=C\[C@@H](C)[C@@H](O)[C@@H](C)C/C(C)=C/C=C/[C@H](OC)[C@@H]([C@@H](C)[C@@H](O)[C@H](C)[C@@]2(O)C[C@@H](O)[C@H](C)[C@@H](C(C)C)O2)OC1=O | inactive | inactive | – | – |
